Results reported in PubChem BioAssay AID686964 (The Scripps Research Institute Molecular Screening Center, 2013).
The campaign covered roughly 370,000 compounds. About 1,100 (0.3%) were called active. For the sample, actives were picked, then their nearest neighbours and some compounds at random. Unmarked numbers belong to inactive results. Rule as the data show it: active = inhibition above about 13%; inactive = the rest.

Target: Methyl-CpG-binding domain protein 2 (Homo sapiens) (UniProt Q9UBB5)
Sequence (Q9UBB5 whole entry, looked up, the tested form may be a part): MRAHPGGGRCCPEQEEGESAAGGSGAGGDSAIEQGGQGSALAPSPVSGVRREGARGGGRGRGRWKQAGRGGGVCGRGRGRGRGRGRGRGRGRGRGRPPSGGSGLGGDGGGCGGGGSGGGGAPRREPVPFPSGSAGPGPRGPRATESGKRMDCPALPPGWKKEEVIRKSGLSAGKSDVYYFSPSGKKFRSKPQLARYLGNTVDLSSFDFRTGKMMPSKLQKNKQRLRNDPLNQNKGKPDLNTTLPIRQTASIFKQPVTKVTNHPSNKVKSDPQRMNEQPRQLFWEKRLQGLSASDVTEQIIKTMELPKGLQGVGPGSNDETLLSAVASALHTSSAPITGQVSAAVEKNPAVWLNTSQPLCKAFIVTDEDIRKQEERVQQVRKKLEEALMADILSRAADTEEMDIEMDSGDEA
Assay: MBD2-DBD methyl-oligonucleotide interaction blockers – biochemical, TR-FRET, DNA-binding domain, human, primary screen (AID 686964)
Conditions: MBD2 binding to methylated oligonucleotide, at 4.4 µM, active compounds read high

Going from `CC(C)C(C#CC1CC1)N(Cc1ccc2c(c1)OCO2)C(N)=NC(=O)/C=C/c1cccc(C(F)(F)F)c1` (centres undefined) to `C[C@H](O)[C@@H]1CN2CCc3ccc(-c4ccc5c(c4)OCO5)cc3[C@@H]2C[C@@H]1N(C)C(=O)C1CCCCC1`, the inhibition falls from -0.7% to -1.38%.

Going from `CC(C)(C)NC(=O)C(c1cccnc1)N(C(=O)c1cnco1)c1ccc(C(C)(C)C)cc1` (centres undefined) to `COc1ccc(-c2ccc(CCC(=O)O)n2NC(=O)c2ccc(C(C)(C)C)cc2)cc1`, the inhibition falls from 2.09% to -1.3%.

Compared with `CCC(NC(=O)C1C2C=CC3(CN(Cc4ccccc4)C(=O)C13)O2)c1ccccc1` (centres undefined), `CC(CCN1CCC(C(O)(c2ccccc2)c2ccccc2)CC1)Oc1ccc([N+](=O)[O-])cc1Cl` (centres undefined) is higher in inhibition: 0.25% for the first, 1.05% for the second.

Compared with `COc1ccc(-c2nnc(SCC(=O)c3ccc4c(c3)OCCO4)o2)cc1`, `CCc1ccccc1NC(=O)CSc1nnc(-c2cccs2)o1` is higher in inhibition: -3.62% for the first, 2.5% for the second.

Compared with `O=C(CSc1nncn1-c1cccnc1)N1CCOCC1`, `CCN(Cc1ccncc1)C(=O)c1cccc(S(=O)(=O)N2CCOCC2)c1` is lower in inhibition: 2.16% for the first, 0.65% for the second.

Compared with `COc1cc(NC(=O)C2CCCN(S(=O)(=O)c3ccc(C(C)(C)C)cc3)C2)cc(OC)c1` (centres undefined), `COc1ccc(NS(=O)(=O)c2cc3c(cc2C)N(C(C)=O)CCO3)cc1` is lower in inhibition: -0.54% for the first, -5.65% for the second.

Compared with `CCCCCCCCN1C(=O)[C@@H](CC(=O)NCc2ccccc2)C[C@@]2(C(=O)OC)C1=C[C@H](C(C)(C)C)O[C@@H]2C`, `CCCCNC(=O)C[C@H]1C(=O)N(Cc2ccc(OC)cc2)C2=CCCC[C@@]21C(=O)OCC` is lower in inhibition: 3.75% for the first, -1.99% for the second.

First: O=C(c1ccncc1)N1CC[C@H]2[C@H](CCCN2Cc2ccc(F)cc2)C1
Second: CCN1CCN(C(=O)N(Cc2ccc(Cl)cc2)S(=O)(=O)c2ccc(C)cc2)CC1
The inhibition of the first is lower: -6.65% for the first, 2.19% for the second.

First: CC1CCCN(CCOCCOc2ccccc2-c2ccccc2)C1 (centres undefined)
Second: N#Cc1ccccc1OC[C@@H](O)CN1CCC(C(O)(c2ccccc2)c2ccccc2)CC1
The inhibition of the first is lower: -4.99% for the first, 0.72% for the second.

First: COc1ccc(CNC(=O)c2cc(C(=O)C3CC3)c[nH]2)cc1
Second: CCSc1ccccc1C(=O)NCc1ccc(OC)cc1
The inhibition of the first is higher: 1.85% for the first, -9.91% for the second.

Compared with `COCCn1c(CN2CCC(Cc3ccccc3)CC2)nc2c1c(=O)n(C)c(=O)n2C`, `Cc1cccc(CN2CCN(C3CN(Cc4ccccc4)S(=O)(=O)C3)CC2)c1` (centres undefined) is lower in inhibition: 4.97% for the first, 1.18% for the second.

Going from `O=C(CCCCCN1C(=O)C2C3C=CC(C3)C2C1=O)Nc1ccccc1` (centres undefined) to `COc1ccc(-c2ccc(CCC(=O)O)n2-c2ccc(O)cc2)cc1`, the inhibition rises from -6.87% to -0.88%.

Going from `Cc1nc(S(=O)(=O)c2ccc(Br)cc2)nc2c1CCC2` to `Cc1ccc(S(=O)(=O)Cn2nnnc2CN2CCN(Cc3ccc4c(c3)OCO4)CC2)cc1`, the inhibition falls from 1.36% to 0.18%.

Compared with `CO/N=C/CC(=O)c1ccc(OC)cc1`, `CCOc1ccc(Oc2c(Cl)cnn(-c3ccc(C)cc3)c2=O)cc1` is higher in inhibition: -0.8% for the first, 3.14% for the second.

Compared with `CSc1nnc(-c2ccc(C(F)(F)F)cn2)o1`, `Cc1nn(-c2ncc(C(F)(F)F)cc2Cl)c(=O)n1-c1ccccc1` is higher in inhibition: 2.79% for the first, 3.32% for the second.

First: Cc1ccccc1NC(=O)c1ccc(COc2ccc3c(C)cc(=O)oc3c2)cc1
Second: Cc1ccc(O)c(NC(=O)c2cc(-c3ccco3)on2)c1
The inhibition of the first is higher: 5.18% for the first, -2.88% for the second.

First: Cc1cccc(CN2CCN(C3CN(Cc4cn(Cc5ccccc5F)nn4)S(=O)(=O)C3)CC2)c1 (centres undefined)
Second: Cc1ccc(-c2nc3c(Cl)cc(C(F)(F)F)cn3c2Cc2cccc(Cl)c2)cc1
The inhibition of the first is higher: 5.03% for the first, -2.87% for the second.

First: CCOc1nc(OCC)nc(-n2cc(-c3ccccc3)nn2)n1
Second: CCC12CN3CC(CC)(CN(C1)C31C(=O)N(C)c3ccc(C)cc31)C2=O (centres undefined)
The inhibition of the first is higher: -0.3% for the first, -7.87% for the second.

With `COc1ccc(-n2c(C)cc(C(=O)CSc3nnc(-c4cccs4)o3)c2C)cc1` the inhibition was 15.1% (active).
In the case of `COc1ccc2c(c1)c(=Cc1ccc(N(C)C)cc1)c1cc(-c3ccccc3)[n+](C)n12`, the inhibition is reported as 29.6% (active).
For `COc1ccc(CNC(=O)c2c[nH]c3c(OC)cc(OC)cc3c2=O)cc1`, the inhibition was 23.4% (active).
In the case of `CO/N=C(/CS(=O)(=O)c1ccc(Br)cc1)c1ccc(OC)cc1`, the inhibition is reported as 14% (active).
For `Cc1ccc(C)c(NC(=O)c2ccc(OC(=O)c3ccco3)cc2)c1`, the inhibition was 19.6% (active).
In the case of `Cc1cccc(CN2CCN(C3CN(Cc4cn(Cc5cc(C)cc(C)c5)nn4)S(=O)(=O)C3)CC2)c1` (centres undefined), the inhibition is reported as 17.4% (active).
`CCOC(=O)c1ccc(-n2c(CCC(=O)O)ccc2-c2ccccc2)cc1` was tested, and the inhibition was 14.6% (active).
In the case of `Cc1ccc(-c2ccnc3nc(Sc4ncc(C(F)(F)F)cc4Cl)nn23)cc1`, the inhibition is reported as 14.8% (active).
